H9c2 protect = modulators protecting cardiomyocytes from myocardial damage | H9c2 cardiomyocytes, H2O2 injury protection, ATPLite, 2 h | protection from H2O2 cell death, % at 20 µM | 0.63% of 360,000 active | AID 588492;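 active = compounds giving at least 50% protection of heart cells from peroxide-induced death in the single-dose screen, raw or plate-pattern-corrected value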;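 also: 0% = DMSO wells with peroxide and 100% = DMSO wells without peroxide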
ABCB6 inh MLPCN = human ABCB6 transporter inhibition | 0.19% of 360,000 active | Q9NP58 | fluorescence ratio to DMSO, % at 10 µM | K562-ABCB6 porphyrin accumulation, flow cytometry, 1 h; active compounds read low;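 active = fluorescence ratio to DMSO below 75%, the collection mean minus 3 SD; inconclusive = too few cells collected in the well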;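 also: signal is porphyrin accumulated inside mitochondria; 100% equals median channel fluorescence of DMSO control wells; lower ratio means ABCB6 inhibition with less porphyrin fluorescence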
Target sequence (Q9NP58 whole entry, looked up): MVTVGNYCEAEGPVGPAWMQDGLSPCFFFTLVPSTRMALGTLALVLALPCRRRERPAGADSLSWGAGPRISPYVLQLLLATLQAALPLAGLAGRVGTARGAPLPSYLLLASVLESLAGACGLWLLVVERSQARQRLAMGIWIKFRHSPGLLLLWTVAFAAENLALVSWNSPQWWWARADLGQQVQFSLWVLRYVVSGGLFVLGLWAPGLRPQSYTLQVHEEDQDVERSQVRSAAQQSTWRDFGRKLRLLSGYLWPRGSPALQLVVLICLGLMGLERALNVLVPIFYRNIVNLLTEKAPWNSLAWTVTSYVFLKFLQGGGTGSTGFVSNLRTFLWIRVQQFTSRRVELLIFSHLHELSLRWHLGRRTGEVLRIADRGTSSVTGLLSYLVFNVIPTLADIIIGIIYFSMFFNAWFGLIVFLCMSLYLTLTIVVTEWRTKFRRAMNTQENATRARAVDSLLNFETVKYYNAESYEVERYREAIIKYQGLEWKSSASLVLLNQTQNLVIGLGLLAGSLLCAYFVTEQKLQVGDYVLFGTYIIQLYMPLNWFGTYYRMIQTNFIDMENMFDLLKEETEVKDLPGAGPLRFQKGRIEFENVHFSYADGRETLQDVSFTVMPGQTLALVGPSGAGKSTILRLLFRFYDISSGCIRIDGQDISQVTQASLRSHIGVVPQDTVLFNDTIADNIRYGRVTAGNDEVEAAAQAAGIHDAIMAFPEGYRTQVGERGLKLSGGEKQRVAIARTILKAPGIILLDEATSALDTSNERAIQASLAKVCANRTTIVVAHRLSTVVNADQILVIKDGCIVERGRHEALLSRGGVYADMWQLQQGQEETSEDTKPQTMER
iPSC survival up = increases survival of single human iPS cells | hiPSC single-cell survival, ATPlite luminescence; 100% = ROCK inhibitor wells, 0% = DMSO | survival enhancement, % at 20 µM | 0.044% of 360,000 active; in the data active = survival enhancement above about 18%;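 also: cells exposed to compounds for 16 hours before the ATP read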
MIN6 prolif = induces beta-cell replication in MIN6 cells | MIN6 cells proliferation, ATPlite luminescence, 48 h; cells starved in 0.2% serum; 100% = growth in 10% serum | proliferation, % at 10 µM | 0.29% of 330,000 active;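 active = compounds whose signal lies at least 3.5 SD above the mean of all wells on their plate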;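 also: 0% = DMSO-treated cells in low-serum medium and 100% = 10% serum control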
Myeloid diff 2 = compounds promoting myeloid differentiation; ER-HoxA9 myeloid progenitors, lysozyme-GFP differentiation, flow cytometry; calls only at 10 µM; 1% of 360,000 active; AID 624256;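 active = normalized GFP-positive differentiation at or above the plate's own cutoff, the solvent-only control mean plus 3 SD; inconclusive = no clear call, values can overlap the other calls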;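 also: cells exposed to compound for four days before flow analysis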
ABCB6 inh CP1 = inhibitors of human ABC transporter ABCB6; K562-ABCB6 porphyrin accumulation, flow cytometry, 1 h; active compounds read low; ratio response (% of DMSO), % at 10 µM; 700 tested, under 10 active; shares compounds with ABCB6 inh MLPCN;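 active = repeat-averaged ratio response below 75% of DMSO, the collection mean minus 3 SD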;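 also: median porphyrin fluorescence at 575 nm with 488 nm excitation from mitochondria; lower ratio means less porphyrin signal so ABCB6 inhibition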
* hit, by the source's call; i = inactive; ? = inconclusive; · = no result given; + = active, no number. An excerpt weighted towards active compounds, which were near 2.2% of everything screened.

SMILES | H9c2 protect | ABCB6 inh MLPCN | iPSC survival up | MIN6 prolif | Myeloid diff 2 | ABCB6 inh CP1
Cc1ccc(CNC(=O)C2CCC(=O)N(CCc3ccccn3)C2)s1 (configuration not stated) | 4 | 98 | 0 | -3 | i | ·
Cc1cccc(Cc2c(C)nc3c(C(=O)NCc4ccco4)cnn3c2C)c1 | -14 | 88 | 19* | -4 | + | 101
Cc1sc2nc(CSCC(=O)Nc3c(F)cccc3F)[nH]c(=O)c2c1C | 27 | 118 | 2 | 1 | i | ·
Cc1cc(C(=O)NCCN2CCOCC2)c2ccccc2n1 | -1 | 74* | 1 | -1 | i | 103
O=c1oc2ccccc2c2c1ncn2-c1ccccc1 | 6 | 105 | 8 | -1 | i | ·
CC(O)c1cccc(NC2=CC(=O)CC(C)(C)C2)c1 (configuration not stated) | 0 | 64* | 0 | -2 | i | 100
Cc1cc(C(=O)N/N=C/c2c(C)nn(-c3ccccc3)c2C)n[nH]1 | 18 | 96 | -1 | -2 | i | ·
O=C1CC(C(=O)N2CCCc3ccccc32)CN1c1ccc(F)cc1 (configuration not stated) | 5 | 172 | 0 | 1 | i | ·
CC(CNC(=O)c1ccc(C#N)cc1)NC(=O)c1ccc(C#N)cc1 (configuration not stated) | 1 | 73* | 0 | · | i | 101
Cc1ccc2nc(CSc3nnc(Cc4cccs4)n3C3CCCCC3)cc(=O)n2c1 | 7 | 66* | 2 | 0 | i | 102
COC(=O)C(NC(=O)CCc1nnc2ccc(N3CCCCC3)nn12)C(C)C (configuration not stated) | 0 | 100 | 1 | -2 | i | 100
c1ccc(-c2cn3nc(-c4ccccc4)c(-c4ccccc4)nc3n2)cc1 | 7 | 111 | 4 | -2 | i | ·
COc1cccc(/C=N/NC(=O)C[n+]2ccccc2)c1O | -1 | 100 | -2 | -4 | i | ·
C=CCn1c(SCC(=O)NCc2ccco2)nc2sc(C)c(C)c2c1=O | 2 | 98 | 5 | -2 | i | ·
Cn1nc(C(F)(F)F)c(-c2cccc(C(F)(F)F)c2)c1NC(=O)Nc1ccc(F)cc1 | -18 | 11* | 0 | -6 | i | 96
CCOCCn1c(N2CCN(c3ccc(OC)cc3)CC2)nc2c1c(=O)[nH]c(=O)n2C | 6 | 72* | 3 | -1 | i | 99
COc1ccc(O)c(C2=Nc3ccccc3N=C(c3ccccc3)C2)c1 | -10 | 97 | -1 | -6 | i | ·
c1ccc(Nc2cccc(Nc3ccccc3)c2)cc1 | -14 | 98 | -2 | -4 | i | ·
CC(=O)Nc1ccc(NC(=O)CSC2=NS(=O)(=O)c3cc(Cl)ccc3N2)cc1 | -2 | 56* | 0 | 0 | i | 100
O=C(OCc1ccccc1)N1CCC2CC1c1cc(N3CCOCC3)ccc12 (configuration not stated) | -21 | 97 | 1 | · | i | ·
CN(C(=O)C1CCCC1)C1CCS(=O)(=O)C1 (configuration not stated) | -1 | 71* | 0 | 1 | i | 99
COc1ccc(CN(C)C(=O)Cn2cnc3c(OCc4ccccc4)ncnc32)cc1OC | -2 | 102 | 1 | -3 | i | ·
CC1CCN(c2ccc3nnc(CCC(=O)NC(C)C)n3n2)CC1 | 4 | 97 | 0 | 0 | i | 91
Cc1cccc(NC(=O)C2CCN(S(=O)(=O)c3c(C)noc3/C=C/c3ccco3)CC2)n1 | -4 | 51* | -2 | -2 | i | 98
Cc1cc2ccccn2c1C(=O)c1nc(NCc2ccccc2)ncc1Cl | -15 | 102 | 1 | -4 | i | ·
SMILES | H9c2 protect | ABCB6 inh MLPCN | iPSC survival up | MIN6 prolif | Myeloid diff 2 | ABCB6 inh CP1
CCOC(=O)Cc1csc(NC(=O)c2ccc(C)cc2)n1 | -15 | 93 | -1 | -4 | i | ·
CSc1ccccc1NC(=O)c1cc2c(=O)n3ccccc3nc2s1 | -3 | 102 | 0 | 1 | i | 101
O=C(Nc1ccc(N2CCOCC2)cc1)c1cccc2c(Br)cccc12 | -1 | 100 | 0 | 1 | i | ·
CCOC(=O)C1=C(COC(=O)/C=C/c2ccc(Cl)cc2)NC(=O)NC1C (configuration not stated) | 16 | 104 | -1 | 0 | i | ·
CC(=O)Nc1ccc(-c2ccnc3c2CC(C(=O)Nc2cccc(OC(F)(F)F)c2)O3)cc1 (configuration not stated) | 15 | 74* | -3 | · | i | 102
COc1ccc(CC(N)c2csc(NC(=O)c3ccccc3)n2)cc1 (configuration not stated) | 28 | 71* | -3 | · | i | 103
Cc1noc(C)c1S(=O)(=O)N1CCC(C(=O)O)CC1 | 2 | 100 | -2 | 1 | i | 99
CC1(C(=O)NS(=O)(=O)c2ccc(F)cc2F)CCN1C(=O)Cc1cccc2ccccc12 (configuration not stated) | 3 | 97 | 0 | · | i | 100
COCCCNC(=O)CCc1nnc2ccc(N3CCC(C)CC3)nn12 | 5 | 94 | 0 | -1 | i | 102
COc1ccccc1CN(C)C(=O)C(c1ccccc1)c1ccccc1 | -13 | 73* | 0 | -7 | i | 100
CCc1ccc(CCC(=O)Nc2nnc(CC)s2)o1 | 3 | 86 | 1 | -1 | i | ·
O=C(NCCN1CCOCC1)c1cc(-c2ccc(F)cc2)nc2ccccc12 | 4 | 90 | 1 | 4 | i | ·
CC1CCCCN1C(=O)CCC(=O)Nc1nnc(C2CCCCC2)s1 (configuration not stated) | -2 | 20* | 0 | -2 | i | 102
Cc1c(Cc2ccccc2)c(=O)oc2cc(OCC(=O)NCc3ccccn3)ccc12 | 2 | 94 | 0 | -1 | i | ·
CCn1cnc2c(Nc3cc(F)cc(F)c3)nc(C#N)nc21 | -3 | 95 | -2 | -3 | i | ·
Cc1cc(C(=O)CSc2nc3ccccc3c(=O)[nH]2)c(C)n1C | 34 | 98 | 0 | -1 | i | ·
COc1ccc(NC(=O)C2(C)Cc3c(-c4ccc(C(N)=O)cc4)ccnc3O2)cn1 (configuration not stated) | 14 | 97 | 3 | · | i | 99
CC(Oc1ccc(Cl)cc1Cl)c1ccnc2nc(N3CCOCC3)nn12 (configuration not stated) | -8 | 74* | 0 | -4 | i | 99
C[C@]12c3[nH]c4cc(-c5ccco5)ccc4c3CCN1C(=O)[C@@H](CC(=O)NCc1cccc(C(F)(F)F)c1)C[C@@H]2C(=O)N1CCOCC1 | -8 | 105 | 2 | · | i | ·
Cc1cc(C)cc(NC(=O)c2cc3c(=O)n4ccccc4nc3s2)c1 | 15 | 91 | -1 | -2 | i | 97
CCC(=O)Nc1ccc(-c2nnc(-c3ccccc3)o2)cc1 | -11 | 89 | -1 | 0 | i | ·

Compound activity (PubChem)
